Source: PubChem BioAssay (NCI)
About 79,000 compounds went through this panel and 15% of them were active in at least one assay; those are over-represented in the sample as a whole. The source made the active and inactive calls. No stated cut-off is given here; in the data, active means growth inhibition above about 70%; inactive means the rest.

Columns and labels:
[1] = NCI Yeast Anticancer Drug Screen. Data for the rad52 strain (AID 147);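 further: 0% = growth of vehicle-treated control cultures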; settings: S. cerevisiae rad52 mutant growth inhibition, stronger effect = higher value
Method in brief: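 Here a repair-compromised yeast strain receives each compound; its growth is then quantified and normalised to vehicle-only controls.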

[2] = NCI Yeast Anticancer Drug Screen. Data for the wt1 strain (AID 149);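 further: 0% = growth of vehicle-treated wt1 cultures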; settings: S. cerevisiae wt1 strain (SPY 50644) growth inhibition, stronger effect = higher value
Method in brief: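 Using yeast strain wt1, compound-induced growth inhibition was determined against vehicle-treated cultures.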

[3] = NCI Yeast Anticancer Drug Screen. Data for the rad50EPP+ strain (AID 151);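 further: 0% = growth of vehicle-treated control cultures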; settings: S. cerevisiae rad50 mutant strain, stronger effect = higher value
Method in brief: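 Read-out is yeast growth inhibition relative to vehicle; cells used were the rad50EPP+ strain.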

[4] = NCI Yeast Anticancer Drug Screen. Data for the mgt1 strain (AID 153); settings: S. cerevisiae mgt1 mutant growth inhibition, stronger effect = higher value
Method in brief: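 Measured: inhibition of mgt1 yeast growth by compound, normalized to vehicle-treated cultures.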

[5] = NCI Yeast Anticancer Drug Screen. Data for the rad50 strain (AID 155);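 further: 0% = growth of vehicle-only cultures of the same strain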; settings: S. cerevisiae rad50 strain growth inhibition, stronger effect = higher value
Method in brief: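 Relative growth inhibition (compound vs vehicle) was measured in yeast with a defined repair-gene alteration.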

[6] = NCI Yeast Anticancer Drug Screen. Data for the mec2-1 strain (AID 157); settings: S. cerevisiae mec2-1 strain, stronger effect = higher value
Method in brief: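 Using mec2-1 yeast: add compound, measure growth, express inhibition versus vehicle-treated cultures.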

[7] = NCI Yeast Anticancer Drug Screen. Data for the rad14 strain (AID 159);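 further: 0% = growth of vehicle-treated control cultures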; settings: S. cerevisiae rad14 strain growth inhibition, stronger effect = higher value
Method in brief: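 Screen for anticancer potential: a yeast strain altered in DNA damage repair is grown with compound, and reduced growth is quantified against vehicle controls.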

[8] = NCI Yeast Anticancer Drug Screen. Data for the sgs1 mgt1 strain (AID 161);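 further: 0% = growth of cultures given vehicle only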; settings: S. cerevisiae sgs1 mgt1 strain, stronger effect = higher value
Method in brief: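 Growth of a repair-deficient yeast mutant was monitored after compound treatment and expressed as inhibition relative to vehicle-treated cultures.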

[9] = NCI Yeast Anticancer Drug Screen. Data for the CLN2oe strain (AID 163);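 further: 0% = growth of vehicle-only control cultures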; settings: S. cerevisiae CLN2oe strain, stronger effect = higher value
Method in brief: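 Whole-cell yeast growth assay. A strain engineered for altered cell-cycle control received compound, and inhibition relative to vehicle-treated cultures was recorded.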

[10] = NCI Yeast Anticancer Drug Screen. Data for the cln2 rad14 strain (AID 165);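 further: 0% = growth equal to vehicle treated cultures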; settings: S. cerevisiae cln2 rad14 strain, stronger effect = higher value
Method in brief: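 Yeast strain cln2 rad14, bearing defects in cell cycle control and DNA repair, serves as the test system; values reflect growth inhibition compared with vehicle.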

[11] = NCI Yeast Anticancer Drug Screen. Data for the bub3 strain (AID 167); settings: S. cerevisiae bub3 mutant strain, stronger effect = higher value
Method in brief: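 Screening used yeast with an engineered genetic alteration affecting cell cycle control. Compound-exposed cultures were compared with vehicle cultures, and reduced growth was taken as inhibition.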

[12] = NCI Yeast Anticancer Drug Screen. Data for the wt2 strain (AID 169);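 further: 0% = growth of vehicle-treated yeast cultures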; settings: S. cerevisiae wt2 strain growth inhibition, stronger effect = higher value
Method in brief: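 Treated yeast vs. vehicle-treated yeast: growth inhibition determined.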

[13] = NCI Yeast Anticancer Drug Screen. Data for the mlh1 strain (AID 171);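 further: 0% = growth of vehicle-treated control cultures of the same strain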; settings: S. cerevisiae mlh1 strain growth inhibition, stronger effect = higher value
Method in brief: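 A yeast strain with a defined genetic lesion serves as the test organism. Cultures receive compound or vehicle, and growth is measured.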

[14] = NCI Yeast Anticancer Drug Screen. Data for the mlh1 rad18 strain (AID 175); settings: S. cerevisiae mlh1 rad18 strain growth inhibition, stronger effect = higher value
Method in brief: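 Steps: expose repair-defective yeast to compound; measure growth; express inhibition against vehicle-treated controls.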

[15] = NCI Yeast Anticancer Drug Screen. Data for the rad18 strain (AID 177); settings: S. cerevisiae rad18 mutant growth inhibition, stronger effect = higher value
Method in brief: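 Measured value is growth inhibition of a yeast strain bearing a DNA repair alteration, referenced to vehicle-treated cells.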

[16] = at 5.0 µM (retest, dose inferred, filed as 0.5)
[17] = at 50.0 µM (retest, dose inferred, filed as 5.0)

Measured: growth inhibition

CCCCCCCN1C(=O)c2ccccc2C1=O
active: [5]; at 50.0 µM 83.9% | [11]; at 50.0 µM 73.8% | [14]; at 50.0 µM 86.6%
inactive: [1]; at 1.2 µM -1% | [1]; at 3.7 µM -1% | [1]; at 11.0 µM -3% | [1]; at 33.0 µM 11% | [1]; at 100.0 µM 28% | [2]; at 1.2 µM 0% | [2]; at 3.7 µM -1% | [2]; at 11.0 µM -1% | [2]; at 33.0 µM -1% | [2]; at 100.0 µM 0% | [3]; at 1.2 µM 0% | [3]; at 3.7 µM -1% | [3]; at 11.0 µM 8% | [3]; at 33.0 µM 25% | [3]; at 100.0 µM 35% | [4]; at 1.2 µM -7% | [4]; at 3.7 µM -6% | [4]; at 11.0 µM -5% | [4]; at 33.0 µM 9% | [4]; at 100.0 µM 31% | [5]; at 1.2 µM -2% | [5]; at 3.7 µM 5% | [5]; [16] -17% | [5]; at 11.0 µM 7% | [5]; at 33.0 µM 26% | [5]; [17] 3% | [5]; at 100.0 µM 22% | [6]; at 1.2 µM -5% | [6]; at 3.7 µM -8% | [6]; [16] -10% | [6]; at 11.0 µM -27% | [6]; at 33.0 µM -6% | [6]; [17] 11% | [6]; at 50.0 µM 53.2% | [6]; at 100.0 µM -11% | [7]; at 1.2 µM -1% | [7]; at 3.7 µM -10% | [7]; at 11.0 µM 4% | [7]; at 33.0 µM 13% | [7]; at 100.0 µM 2% | [8]; [16] -14% | [8]; [17] 19% | [8]; at 50.0 µM 67.8% | [9]; at 1.2 µM -1% | [9]; at 3.7 µM -2% | [9]; at 11.0 µM -4% | [9]; at 33.0 µM -6% | [9]; at 100.0 µM -11% | [10]; [16] -7% | [10]; [17] -8% | [10]; at 50.0 µM 30.6% | [11]; at 1.2 µM 3% | [11]; at 3.7 µM -4% | [11]; [16] -17% | [11]; at 11.0 µM 28% | [11]; at 33.0 µM 36% | [11]; [17] 34% | [11]; at 100.0 µM 37% | [12]; at 1.2 µM -2% | [12]; at 3.7 µM -1% | [12]; at 11.0 µM 0% | [12]; at 33.0 µM 11% | [12]; at 100.0 µM 45% | [13]; at 1.2 µM -12% | [13]; at 3.7 µM -6% | [13]; at 11.0 µM -19% | [13]; at 33.0 µM -19% | [13]; at 100.0 µM 1% | [14]; [16] -31% | [14]; [17] 56% | [15]; at 1.2 µM -1% | [15]; at 3.7 µM -5% | [15]; at 11.0 µM -1% | [15]; at 33.0 µM 13% | [15]; at 100.0 µM 28%

CC1(C)CC(=O)C(C(=O)Nc2cccs2)=C(O)C1
inactive: [1]; at 1.2 µM -8% | [1]; at 3.7 µM 7% | [1]; at 11.0 µM 17% | [1]; at 33.0 µM 64% | [2]; at 1.2 µM 21% | [2]; at 3.7 µM 28% | [2]; at 11.0 µM 23% | [2]; at 33.0 µM 50% | [3]; at 1.2 µM -56% | [3]; at 3.7 µM -63% | [3]; at 11.0 µM -53% | [3]; at 33.0 µM 18% | [4]; at 1.2 µM 10% | [4]; at 3.7 µM 18% | [4]; at 11.0 µM 35% | [5]; at 1.2 µM 14% | [5]; at 3.7 µM 16% | [5]; [16] 26% | [5]; at 11.0 µM 18% | [5]; [17] 42% | [6]; at 1.2 µM 3% | [6]; at 3.7 µM -18% | [6]; [16] 6% | [6]; at 11.0 µM 20% | [6]; [17] 49% | [7]; at 1.2 µM -10% | [7]; at 3.7 µM 2% | [7]; at 11.0 µM 10% | [8]; [16] -5% | [8]; [17] 61% | [9]; at 1.2 µM 15% | [9]; at 3.7 µM 26% | [9]; at 11.0 µM 29% | [9]; at 33.0 µM 63% | [10]; [16] 23% | [10]; [17] 37% | [11]; at 1.2 µM 26% | [11]; at 3.7 µM 23% | [11]; [16] 16% | [11]; at 11.0 µM 41% | [12]; at 1.2 µM 4% | [12]; at 3.7 µM 14% | [12]; at 11.0 µM 17% | [12]; at 33.0 µM 60% | [13]; at 1.2 µM 1% | [13]; at 3.7 µM 4% | [13]; at 11.0 µM 30% | [14]; [16] -36% | [14]; [17] 2% | [15]; at 1.2 µM 1% | [15]; at 3.7 µM 1% | [15]; at 11.0 µM 7% | [15]; at 33.0 µM 48%
active: [1]; at 100.0 µM 99% | [2]; at 100.0 µM 99% | [3]; at 100.0 µM 98% | [4]; at 33.0 µM 92% | [4]; at 100.0 µM 98% | [5]; at 33.0 µM 70% | [5]; at 50.0 µM 88.8% | [5]; at 100.0 µM 98% | [6]; at 33.0 µM 78% | [6]; at 50.0 µM 93% | [6]; at 100.0 µM 98% | [7]; at 33.0 µM 92% | [7]; at 100.0 µM 98% | [8]; at 50.0 µM 93.3% | [9]; at 100.0 µM 99% | [10]; at 50.0 µM 89.4% | [11]; at 33.0 µM 82% | [11]; [17] 70% | [11]; at 50.0 µM 90.8% | [11]; at 100.0 µM 99% | [12]; at 100.0 µM 99% | [13]; at 33.0 µM 92% | [13]; at 100.0 µM 99% | [14]; at 50.0 µM 90.4% | [15]; at 100.0 µM 99%
